Assay results from PubChem BioAssay.
Activity calls are given as the source filed them.

Legend:
[1] = E. coli DRC41 culture turbidity changes, primary screen, E. coli filamentation inducer project, strain DRC41, OD650, 48 h (AID 1152);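 also: E. coli MC1000 strain DRC41 lacking acrAB efflux pump and sulA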; conditions: E. coli DRC41 (acrAB sulA), higher = more signal, called active from +8 up or from −8 down
[2] = small-molecule binders of probe aLefty1, primary screen, biochemical, small-molecule microarray, 635/667 nm fluorescence (AID 1153); conditions: higher = more signal;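 also: score merges spot fluorescence with signal-to-noise ratio from the scanned slide images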
[3] = PSAC antagonists in infected red cells, primary screen, cell-based, P. falciparum Indochina, OD700, 1 h (AID 1154); conditions: P. falciparum Indochina infected RBC osmotic lysis, higher = more signal, called active from +8 up or from −8 down
[4] = PSAC antagonists in infected red cells, primary screen, cell-based, P. falciparum Indochina, OD700, 2 h (AID 1155);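 also: lysis reports solute entry through the parasite surface anion channel PSAC; channel blockers reduce lysis of infected cells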; conditions: P. falciparum Indochina infected erythrocytes, osmotic lysis OD700; higher = more signal, called active from +8 up or from −8 down
[5] = osmotic lysis modulators in infected erythrocytes, primary screen, PSAC antagonist project, cell-based, P. falciparum Indochina, OD700, 3 h (AID 1156); conditions: higher = more signal, called active from +8 up or from −8 down
[6] = PSAC antagonists in infected red cells, primary screen, cell-based, P. falciparum Indochina, OD700, 18 h (AID 1157); conditions: P. falciparum Indochina infected erythrocytes, osmotic lysis OD700, 18 h; higher = more signal, called active from +8 up or from −8 down
[7] = modulators of S6 phosphorylation in cells, primary screen, cell-based, A549, cytoblot, luminescence, serum-stimulated (AID 1158); conditions: A549 phospho-S6 cytoblot, 5 h, higher = more signal;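 also: serum-stimulated A549 lung adenocarcinoma cells; signal is phosphorylated S6 detected by cytoblot immunostaining with HRP secondary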
[8] = biological target: NADPH oxidase 2 (Homo sapiens) (UniProt P04839); assay: NOX2-dependent H2O2 signal modulators, primary screen, NOX inhibitor project, cell-based, HEK293-NOX2, PMA-stimulated, Amplex Red fluorescence (AID 1159); conditions: 45 min, higher = more signal, called active from +8 up or from −8 down; also: test concentration not given here
Sequence of NADPH oxidase 2 (Homo sapiens) (P04839 whole entry, looked up): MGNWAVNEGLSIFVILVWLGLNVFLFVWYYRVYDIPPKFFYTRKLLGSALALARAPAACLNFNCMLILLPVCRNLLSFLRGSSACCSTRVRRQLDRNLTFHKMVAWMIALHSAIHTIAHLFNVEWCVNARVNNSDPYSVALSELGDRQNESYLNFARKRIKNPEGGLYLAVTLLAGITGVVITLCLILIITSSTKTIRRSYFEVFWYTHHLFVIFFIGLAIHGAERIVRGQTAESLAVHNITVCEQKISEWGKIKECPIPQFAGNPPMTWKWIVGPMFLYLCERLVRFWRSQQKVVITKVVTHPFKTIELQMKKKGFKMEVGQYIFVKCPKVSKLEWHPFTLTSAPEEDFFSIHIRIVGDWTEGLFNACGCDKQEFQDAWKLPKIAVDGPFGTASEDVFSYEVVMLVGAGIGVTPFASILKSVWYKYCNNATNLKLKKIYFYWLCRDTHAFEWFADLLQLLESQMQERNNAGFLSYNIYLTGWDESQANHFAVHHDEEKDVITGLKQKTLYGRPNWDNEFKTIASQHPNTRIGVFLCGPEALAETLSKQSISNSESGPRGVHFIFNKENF

[9] = biological target: NADPH oxidase 4 (Homo sapiens) (UniProt Q9NPH5); assay: NOX4-dependent H2O2 signal modulators, primary screen, NOX inhibitor project, cell-based, HEK293-NOX4, tetracycline-induced, Amplex Red fluorescence (AID 1160); conditions: 45 min, higher = more signal, called active from +8 up or from −8 down
Sequence of NADPH oxidase 4 (Homo sapiens) (Q9NPH5 whole entry, looked up): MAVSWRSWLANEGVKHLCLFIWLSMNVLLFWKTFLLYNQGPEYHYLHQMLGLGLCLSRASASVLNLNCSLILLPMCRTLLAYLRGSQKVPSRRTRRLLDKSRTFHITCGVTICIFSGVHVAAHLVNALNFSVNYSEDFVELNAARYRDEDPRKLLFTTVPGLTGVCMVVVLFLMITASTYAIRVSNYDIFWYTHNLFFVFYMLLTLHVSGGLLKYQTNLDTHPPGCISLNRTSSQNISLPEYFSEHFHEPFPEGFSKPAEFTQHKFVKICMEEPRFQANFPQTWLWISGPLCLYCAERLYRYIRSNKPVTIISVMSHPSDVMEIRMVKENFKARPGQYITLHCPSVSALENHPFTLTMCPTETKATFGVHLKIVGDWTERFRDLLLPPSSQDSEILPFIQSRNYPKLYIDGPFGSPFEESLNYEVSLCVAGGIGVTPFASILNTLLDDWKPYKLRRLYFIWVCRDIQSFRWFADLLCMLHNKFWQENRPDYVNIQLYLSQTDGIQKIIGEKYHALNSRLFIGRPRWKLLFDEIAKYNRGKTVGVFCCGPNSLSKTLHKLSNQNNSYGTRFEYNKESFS

[10] = biological target: NADPH oxidase 5 (Homo sapiens) (UniProt Q96PH1); assay: NOX5-dependent H2O2 signal modulators, primary screen, NOX inhibitor project, cell-based, HEK293-NOX5, Amplex Red fluorescence (AID 1161); conditions: HEK293-NOX5, ionomycin, 45 min, higher = more signal
Sequence of NADPH oxidase 5 (Homo sapiens) (Q96PH1 whole entry, looked up): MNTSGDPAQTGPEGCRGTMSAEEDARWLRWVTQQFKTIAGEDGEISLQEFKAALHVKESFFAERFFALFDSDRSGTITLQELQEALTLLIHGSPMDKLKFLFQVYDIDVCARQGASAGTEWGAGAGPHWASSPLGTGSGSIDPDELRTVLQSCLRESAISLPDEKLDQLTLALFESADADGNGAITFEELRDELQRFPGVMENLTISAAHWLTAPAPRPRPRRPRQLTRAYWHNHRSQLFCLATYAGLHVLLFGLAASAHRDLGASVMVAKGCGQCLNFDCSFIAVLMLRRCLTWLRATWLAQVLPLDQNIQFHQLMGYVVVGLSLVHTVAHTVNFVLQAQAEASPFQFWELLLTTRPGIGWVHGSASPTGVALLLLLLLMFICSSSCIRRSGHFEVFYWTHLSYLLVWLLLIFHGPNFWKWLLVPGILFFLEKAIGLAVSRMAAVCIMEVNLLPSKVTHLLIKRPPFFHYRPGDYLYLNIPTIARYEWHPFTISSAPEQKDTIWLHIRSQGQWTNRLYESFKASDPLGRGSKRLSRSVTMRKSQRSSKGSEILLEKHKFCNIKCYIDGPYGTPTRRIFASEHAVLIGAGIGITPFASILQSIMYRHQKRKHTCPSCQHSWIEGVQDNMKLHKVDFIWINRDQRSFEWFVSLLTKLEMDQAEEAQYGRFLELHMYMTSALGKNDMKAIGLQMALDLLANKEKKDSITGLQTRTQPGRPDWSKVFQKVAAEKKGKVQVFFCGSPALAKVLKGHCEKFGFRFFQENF

SMILES	z-score [1]	composite z-score [2]	z-score [3]	z-score [4]	z-score [5]	z-score [6]	z-score [7]	z-score [8]	z-score [9]	z-score [10]
CCOC(=O)NN=C1C[C@@H](O)[C@@H](O)[C@@H]2[C@@H]3C(=O)N(c4cccc(Oc5ccccc5)c4)C(=O)[C@@H]3CC[C@@H]12	-0.852 (inactive)	-0.0984	0.999 (inactive)	0.753 (inactive)	0.471 (inactive)	0.233 (inactive)	-0.142	0.361 (inactive)	-0.0548 (inactive)	-2.88
CCN1C(=O)[C@H]2[C@H]3[C@H](O)[C@H](O)CC(=NOCC(C)C)[C@@H]3CC[C@H]2C1=O	-1.87 (inactive)	-0.245	0.344 (inactive)	0.365 (inactive)	0.456 (inactive)	0.379 (inactive)	-0.126	0.603 (inactive)	0.324 (inactive)	-0.654
CO[C@H]1COC(=O)CC=C[C@@H](C)[C@H](NS(=O)(=O)c2ccc(C)cc2)COC(=O)CCC[C@@H]1C	-0.643 (inactive)	-0.062	-0.669 (inactive)	-1.56 (inactive)	-0.883 (inactive)	-1.62 (inactive)	-0.56	-0.255 (inactive)	0.987 (inactive)	0.428
COC(=O)[C@H](C)NC(=O)CCC1CC(OC(=O)NCc2cccc3ccccc23)CC2(CCCC(COC(=O)NCC(c3ccccc3)c3ccccc3)O2)O1 (stereo not given in full)	0.223 (inactive)	-0.0562	-0.228 (inactive)	-0.0825 (inactive)	-1.34 (inactive)	-0.242 (inactive)	0.863	-0.121 (inactive)	1.09 (inactive)	1.47
COc1ccc(O[C@H]2C=C[C@@H](c3ccccc3)O[C@@H]2CON=C(C)CCN2CCc3nc(-c4ccccc4)c(-c4ccccc4)cc3C2)cc1	-1.59 (inactive)	-0.101	2.48 (inactive)	1.25 (inactive)	0.855 (inactive)	0.71 (inactive)	-0.0313	0.168 (inactive)	0.00405 (inactive)	-0.434
C=CC[C@@H]1C=C[C@H](ON=C(C)CCC(=O)OC[C@H]2O[C@H](c3ccccc3)C=C[C@@H]2Oc2ccc(OC)cc2)[C@@H](CO)O1	0.871 (inactive)	-0.291	10.9 (active)	1.25 (inactive)	1.2 (inactive)	0.637 (inactive)	-0.0785	-3.06 (inactive)	0.605 (inactive)	-2.79
CC(=O)Nc1ccc([C@@H]2N[C@H](C(=O)O)CC[C@H]2C)cc1	0.961 (inactive)	-0.017	-0.188 (inactive)	0.182 (inactive)	-0.23 (inactive)	-0.267 (inactive)	0.699	-0.121 (inactive)	0.195 (inactive)	0.13
CO[C@H]1COC(=O)CCC[C@@H](C)[C@H](OC)COC(=O)[C@@H]2CCCN2C(=O)CC=C[C@@H]1C	-0.704 (inactive)	-0.005	-1.11 (inactive)	-1.08 (inactive)	-0.186 (inactive)	-0.939 (inactive)	-0.112	-0.336 (inactive)	-0.00577 (inactive)	0.282
C[C@@H](c1ccccc1)N1C(=O)[C@H]2[C@H]3[C@H](O)[C@H](O)CC(=NO[C@@H]4O[C@H](CO)[C@@H](O)[C@H](O)[C@H]4O)[C@H]3CC[C@H]2C1=O	0.391 (inactive)	1.16	-0.483 (inactive)	-0.205 (inactive)	-0.0944 (inactive)	-0.0378 (inactive)	-0.0015	1.5 (inactive)	-1.93 (inactive)	-0.63
C[C@@H]1CC[C@H]2C(=O)O[C@@H](COc3ccc(C(C)(C)C)cc3)CN2[C@@H]1c1ccc(Br)cc1	0.328 (inactive)	-0.229	0.857 (inactive)	0.681 (inactive)	-1.34 (inactive)	0.54 (inactive)	-0.0874	-0.303 (inactive)	0.732 (inactive)	0.154
COCOc1ccc(Br)cc1C(=O)[C@@H]1O[C@H]1c1cccc(OC)c1	0.467 (inactive)	-0.0662	5.75 (inactive)	1.12 (inactive)	-0.23 (inactive)	0.248 (inactive)	-0.291	1 (inactive)	-0.575 (inactive)	-1.92
C#CCCCON=C1C[C@@H](O)[C@@H](O)[C@@H]2[C@@H]3C(=O)N(c4ccc(F)cc4F)C(=O)[C@@H]3CC[C@H]12	-1.41 (inactive)	-0.193	1.04 (inactive)	-1.22 (inactive)	1.13 (inactive)	-1.41 (inactive)	0.27	-0.76 (inactive)	0.615 (inactive)	0.306
C#CCCCON=C1C[C@@H](O)[C@@H](O)[C@@H]2[C@@H]3C(=O)N(CCC(=O)OCC)C(=O)[C@@H]3CC[C@H]12	0.756 (inactive)	0.105	1.08 (inactive)	-1.4 (inactive)	0.792 (inactive)	-1.51 (inactive)	1.76	-2.03 (inactive)	0.213 (inactive)	-0.949
CCOC(=O)[C@H](Cc1ccccc1)NC(=O)CCC1CC(OC(=O)NCCc2ccc(F)cc2)CC2(CCCC(COC(=O)NCCCN3CCCC3=O)O2)O1 (stereo not given in full)	0.141 (inactive)	-0.105	-1.36 (inactive)	-0.861 (inactive)	-0.0494 (inactive)	-0.445 (inactive)	0.94	-0.232 (inactive)	0.192 (inactive)	-1.09
O=C(NN=C1C[C@@H](O)[C@@H](O)[C@@H]2[C@@H]3C(=O)N(C4CCCCC4)C(=O)[C@@H]3CC[C@H]12)OCc1ccccc1	-0.898 (inactive)	0.0721	7.54 (inactive)	0.844 (inactive)	0.522 (inactive)	0.551 (inactive)	0.0279	-0.0856 (inactive)	-1.85 (inactive)	-0.671
C#CCCCON=C1C[C@@H](O)[C@@H](O)[C@@H]2[C@@H]3C(=O)N(c4ccc(F)cc4F)C(=O)[C@@H]3CC[C@@H]12	0.177 (inactive)	-0.147	1.22 (inactive)	0.719 (inactive)	0.642 (inactive)	0.0591 (inactive)	-0.404	2.01 (inactive)	0.813 (inactive)	0.0107
CON=C(C)CCC(=O)OC[C@H]1O[C@H](c2ccccc2)C=C[C@@H]1Oc1ccc(OC)cc1	-2.31 (inactive)	-0.196	5.54 (inactive)	1.17 (inactive)	12.7 (active)	0.49 (inactive)	-0.312	-2.7 (inactive)	-0.458 (inactive)	-4.44
COC(=O)[C@@H]1CC[C@H](C)[C@@H](c2ccc(C)cc2)N1C(=O)c1ccc(C=NO[C@@H]2O[C@H](COC(C)=O)[C@@H](OC(C)=O)[C@H](OC(C)=O)[C@H]2OC(C)=O)cc1	-0.492 (inactive)	0.0391	-0.013 (inactive)	-0.647 (inactive)	0.819 (inactive)	-1.79 (inactive)	1.02	-0.454 (inactive)	-0.674 (inactive)	-2.1
CC=CC1=C(CO)C(=O)[C@@H]2O[C@@H]2C1=O	0.33 (inactive)	-0.202	-0.4 (inactive)	-0.344 (inactive)	-0.501 (inactive)	-0.267 (inactive)	-0.292	2.08 (inactive)	-0.329 (inactive)	0.846
CCOC(=O)NN=C1C[C@@H](O)[C@@H](O)[C@@H]2[C@@H]3C(=O)N(Cc4ccc5c(c4)OCO5)C(=O)[C@@H]3CC[C@H]12	0.245 (inactive)	-0.239	5.49 (inactive)	0.756 (inactive)	0.41 (inactive)	0.476 (inactive)	-0.4	-3.49 (inactive)	-0.0101 (inactive)	-0.598
C=COC[C@@H]1CN2[C@@H](CC[C@@H](C)[C@@H]2c2ccc(Br)cc2)C(=O)O1	-0.778 (inactive)	-0.0984	2.08 (inactive)	-0.0728 (inactive)	0.429 (inactive)	-0.959 (inactive)	0.993	0.723 (inactive)	-0.595 (inactive)	-1.14
CCCNC(=O)OC[C@H]1O[C@H](CCON=C(C)CCN2CCc3nc(CC)c(CC)cc3C2)C=C[C@@H]1Oc1ccc(OC)cc1	-0.611 (inactive)	-0.0949	8.46 (active)	1.12 (inactive)	1.66 (inactive)	0.539 (inactive)	0.58	-3.19 (inactive)	-1.7 (inactive)	-3.32
